Among the data in the OligoGym collection are sensor-assay potency score (higher = more potent) values, retold here.
Note: reference of the scale not given here.

For one test, the target named is LCN1. Nature of the test: pooled miR-30 sensor sort-seq; sequence = guide strand. The conditions noted are these: shRNA.
TGTTCTTGGGGTCTCTGCCCAC: the sensor-assay potency score (higher = more potent) is -1.02. As for TTGGCTTCCAGGTTGCCCCCTT, the sensor-assay potency score (higher = more potent) was -0.189. Same read-out and setting: for TGGTCCTTCACGTGCGACCTGA the value was -1.44. Still for that read-out and setting: for ATTCATCTCAGGGAACTCCCTG the value was -0.0672; for TCCTGAATCTCCTCGTCTGAGG, -2.03; for TGACACATCCTGAATCTCCTCG, 1.02. On the same count and under the same terms, for TTCATCTCAGGGAACTCCCTGT the value was 0.622.

The target in the next test is LECT2. The test is described as above. The conditions noted are these: shRNA.
TCTCATTGGAAGACTTGCCAGC: the sensor-assay potency score (higher = more potent) is -0.403.

Sequence TTGACACAAAAACCTCTTCCAG displayed a sensor-assay potency score (higher = more potent) of -1.04. ATTGATAGCATTCTTGTTTTGA showed a sensor-assay potency score (higher = more potent) of -0.317. Take TATTCGAACACCATTATTGATA: the sensor-assay potency score (higher = more potent) was -1.28.

Turning to TTATTGATAGCATTCTTGTTTT, the sensor-assay potency score (higher = more potent) is -1.1. Turning to ATGTAGAACATTTTGACACAAA, the sensor-assay potency score (higher = more potent) was -1.54. With TTTGAGCAGAGTACTGTCCACA, the sensor-assay potency score (higher = more potent) is -0.808.

On to TTGTATGCCAGGATAAACTTTC, for which the sensor-assay potency score (higher = more potent) is -0.895.

Consider TAATGTAGAACATTTTGACACA, for which the sensor-assay potency score (higher = more potent) was -0.673. Same read-out and setting: for TATGCCAGGATAAACTTTCTGC the value was -0.251; for ATTATTGATAGCATTCTTGTTT, -0.52. With TTCCAGATATTCGAACACCATT, the sensor-assay potency score (higher = more potent) was -1.45.

In another test the target is LEFTY1. Described as above. Particulars: shRNA.
On to TTCTCGGCCCACTTCATCCCCT, for which the sensor-assay potency score (higher = more potent) was -1.23. Same read-out and setting: for TCTTTGAGCTGCAGCTGCCGCA the value was -1.36.

Regarding TATCTCCACATGTAAGTGCTTA, the sensor-assay potency score (higher = more potent) is -0.789. Still for that read-out and setting: for TAGTCCCCAAGGTCCAGGGTGT the value was -1.02. Still for that read-out and setting: for TTACAAAGTCTTTATTATCTGG the value was -0.428; for TCATAAGCCAGGAAGCCCGGGG, -0.504; for TGACCAGCTCCTCCATGTCGGC, -1.7. The sequence TCCATAGTCCCCAAGGTCCAGG had a sensor-assay potency score (higher = more potent) of -1.98. With TTTGAGCTGCAGCTGCCGCAGC, the sensor-assay potency score (higher = more potent) was -0.825.

Turning to TTAGGTGAGGTAACTTGTCAGA, the sensor-assay potency score (higher = more potent) is -0.87. On the same count and under the same terms, for TAAACAATGACACATTGGGCTT the value was -1; for TCCAACGCCAGGAACCTGCCGG, -1.04.

The next test concerns the target LEKR1. The description is as above. Particulars: shRNA.
In turn, TTAGATCTCTTGTAGCGCCTGT showed a sensor-assay potency score (higher = more potent) of 0.858.

TTCTCTACGCACTGTCTCCTGA came in with a sensor-assay potency score (higher = more potent) of -0.0391. The sequence TTTAAGAGTGGTCACTTCCTGC showed a sensor-assay potency score (higher = more potent) of -0.157. In the case of TTGCTTTTCTTTCACAGTCAGC, the sensor-assay potency score (higher = more potent) is -1.35. On the same count and under the same terms, for TTCTGCTTCAATCTTCTCCTTC the value was 0.505. In turn, TACTCTTTTCAGTTCATCCGAC displayed a sensor-assay potency score (higher = more potent) of 0.07.

In the case of TTGCTCTTCAAATTCAACCAAG, the sensor-assay potency score (higher = more potent) is -1.09. The sequence TTGCAATTTTGTTTCTTCCTTA yielded a sensor-assay potency score (higher = more potent) of 0.537.

The sequence TTTCACAGTCAGCTCTTCCTGT came in with a sensor-assay potency score (higher = more potent) of 0.514.
